Results reported in PubChem BioAssay (NCI).
Compounds without any hit were thinned out: in the full panel of roughly 83,000, 20% have a hit.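 Cell lines were cultured in 96-well plates, exposed to a single compound concentration, and assessed for percent growth 48 hours later.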 Activity calls are given as the source filed them. The calls were made as follows: active = growth percent below 10; inactive = the rest.

Key:
Assay in all cases: NCI-60 one-dose screen, 48 h (100 = growth as untreated, 0 = no growth, -100 = all killed)
Settings in all cases: 10 µM unless noted
NCI-H23 lung = system: NCI-H23 lung
NCI-H226 lung = system: NCI-H226 lung
NCI-H322M lung = system: NCI-H322M lung
HOP-62 NSCLC = system: HOP-62 NSCLC
NCI-H460 lung = system: NCI-H460 lung
HOP-92 NSCLC = system: HOP-92 NSCLC
NCI-H522 lung = system: NCI-H522 lung
A549/ATCC NSCLC = system: A549/ATCC NSCLC
786-0 renal = system: 786-0 renal
COLO 205 colon = system: COLO 205 colon

Measured: growth

Cc1nn(-c2ccccc2)c(/N=C/N(C)C)c1/C=C/C(=O)c1ccc(Cl)cc1
inactive: NCI-H23 lung 96.9% | NCI-H226 lung 98.3% | NCI-H322M lung 101% | HOP-62 NSCLC 93.2% | NCI-H460 lung 103% | HOP-92 NSCLC 78% | NCI-H522 lung 78.4% | A549/ATCC NSCLC 108% | 786-0 renal 103% | COLO 205 colon 110%

O=C(/C=C/c1ccc(Br)cc1)c1ccc(-n2cc(CN3CCN(c4cc5c(cc4F)c(=O)c(C(=O)O)cn5C4CC4)CC3)nn2)cc1
inactive: NCI-H23 lung 85.4% | NCI-H226 lung 84.5% | NCI-H322M lung 87.1% | HOP-62 NSCLC 87.4% | NCI-H460 lung 85.8% | HOP-92 NSCLC 84.6% | NCI-H522 lung 78.3% | A549/ATCC NSCLC 87.3% | 786-0 renal 76.7% | COLO 205 colon 107%

c1ccc(CCc2ccccc2-c2cc(-c3ccccc3)on2)cc1
inactive: NCI-H23 lung 75.1% | NCI-H226 lung 96.5% | NCI-H322M lung 87% | HOP-62 NSCLC 96.5% | NCI-H460 lung 82.4% | HOP-92 NSCLC 103% | NCI-H522 lung 80.1% | A549/ATCC NSCLC 97.7% | 786-0 renal 94.5% | COLO 205 colon 100%

CC(C)CCSc1nc(Nc2ccccc2)c(C#N)c(-c2ccccc2)n1
inactive: NCI-H23 lung 50.1% | NCI-H226 lung 90.3% | NCI-H322M lung 34.3% | HOP-62 NSCLC 19.7% | NCI-H460 lung 14.6% | HOP-92 NSCLC 21.8% | NCI-H522 lung 69.8% | A549/ATCC NSCLC 14.8% | COLO 205 colon 46%
active: 786-0 renal 8.79%

Cn1cc(/C=C2/C(=O)Nc3ccccc32)c2ccccc21
inactive: NCI-H23 lung 73.4% | NCI-H226 lung 70.6% | NCI-H322M lung 91.5% | HOP-62 NSCLC 76.8% | NCI-H460 lung 92.4% | HOP-92 NSCLC 87.4% | NCI-H522 lung 77.8% | A549/ATCC NSCLC 86.2% | 786-0 renal 98.4% | COLO 205 colon 91.7%

CCOC(=O)C/C(=N\Nc1cc(=O)[nH]c2ccc(Cl)cc12)C(=O)OCC
inactive: NCI-H23 lung 95.3% | NCI-H226 lung 98.2% | NCI-H322M lung 91.3% | HOP-62 NSCLC 101% | NCI-H460 lung 103% | HOP-92 NSCLC 87.5% | NCI-H522 lung 105% | A549/ATCC NSCLC 100% | 786-0 renal 106% | COLO 205 colon 121%

C=C(CN1CC=CCC1)[C@@H]1CC[C@]2(CO)CC[C@]3(C)[C@H](CC[C@@H]4[C@@]5(C)CC[C@H](O)C(C)(C)[C@@H]5CC[C@]43C)[C@@H]12
inactive: NCI-H23 lung 101% | NCI-H226 lung 97.4% | NCI-H322M lung 110% | HOP-62 NSCLC 104% | NCI-H460 lung 96.2% | HOP-92 NSCLC 92.4% | NCI-H522 lung 96% | A549/ATCC NSCLC 94.8% | 786-0 renal 113% | COLO 205 colon 108%

CCn1cc(C2=C(c3cn(C)c4ncccc34)C(=O)NC2=O)c2cccnc21
inactive: NCI-H23 lung 66.3% | NCI-H226 lung 57.5% | NCI-H322M lung 79.6% | HOP-62 NSCLC 73.1% | NCI-H460 lung 44.5% | HOP-92 NSCLC 81.4% | NCI-H522 lung 83.9% | A549/ATCC NSCLC 65% | 786-0 renal 50.5% | COLO 205 colon 49%

CCOC(=O)c1c(NC(=O)c2ccc(OC)cc2)sc2c(CN(C)C)c(O)ccc12
inactive: NCI-H23 lung 90.6% | NCI-H226 lung 101% | NCI-H322M lung 89.6% | HOP-62 NSCLC 85% | NCI-H460 lung 60% | HOP-92 NSCLC 25.3% | NCI-H522 lung 75.1% | A549/ATCC NSCLC 74% | 786-0 renal 63.4% | COLO 205 colon 55.3%

Nc1n[nH]c2ccc([C@@H]3Nc4cc5[nH]ncc5cc4[C@H]4C5CCC(C5)[C@@H]34)cc12 (stereo not given in full)
inactive: NCI-H23 lung 27.3% | NCI-H226 lung 15% | NCI-H322M lung 43% | HOP-62 NSCLC 46.9% | HOP-92 NSCLC 58.2% | NCI-H522 lung 13.9% | A549/ATCC NSCLC 24.6% | 786-0 renal 28.3%
active: NCI-H460 lung 7.16% | COLO 205 colon -11.9%

COc1cc2c(/C=C3\C(=O)Nc4ccccc43)c(C(=O)O)[nH]c2cc1C
inactive: NCI-H23 lung 82.5% | NCI-H226 lung 89.2% | NCI-H322M lung 105% | HOP-62 NSCLC 92% | NCI-H460 lung 105% | HOP-92 NSCLC 63.8% | NCI-H522 lung 93.5% | A549/ATCC NSCLC 106% | 786-0 renal 108% | COLO 205 colon 120%

Cc1cc(N2CCCCC2)nc(N2CCN(CC(=O)Nc3ccc4c(ccn4Cc4ccccc4)c3)CC2)n1
inactive: NCI-H23 lung 59.2% | NCI-H226 lung 65.1% | NCI-H322M lung 83% | HOP-62 NSCLC 67.1% | NCI-H460 lung 56.5% | HOP-92 NSCLC 23.6% | NCI-H522 lung 65.1% | A549/ATCC NSCLC 49.2% | 786-0 renal 68.6% | COLO 205 colon 48.2%

COP(=O)(OC)c1nnn(-c2cccc([N+](=O)[O-])c2)c1C
inactive: NCI-H23 lung 107% | NCI-H226 lung 120% | NCI-H322M lung 114% | HOP-62 NSCLC 110% | NCI-H460 lung 104% | HOP-92 NSCLC 119% | NCI-H522 lung 90.3% | A549/ATCC NSCLC 111% | 786-0 renal 103% | COLO 205 colon 122%

COc1ccc(C2CC(c3ccc4c(c3)OCO4)=Nc3c(N)ncnc3N2)cc1 (stereo not given)
inactive: NCI-H23 lung 107% | NCI-H226 lung 100% | NCI-H322M lung 95.4% | HOP-62 NSCLC 88.6% | NCI-H460 lung 111% | HOP-92 NSCLC 62.4% | NCI-H522 lung 108% | A549/ATCC NSCLC 104% | 786-0 renal 102% | COLO 205 colon 100%

O=C(O)CCCn1c(SCc2c(Cl)cccc2Cl)nc2ccsc2c1=O
active: NCI-H522 lung -3.68% | COLO 205 colon 3.82%
inactive: NCI-H23 lung 33.6% | NCI-H226 lung 43.4% | NCI-H322M lung 48.3% | HOP-62 NSCLC 45.2% | NCI-H460 lung 10.2% | HOP-92 NSCLC 24.5% | A549/ATCC NSCLC 34.4% | 786-0 renal 23.9%

COc1ccc2c(c1)c(-c1nc(-c3cn(C)c4ncccc34)cs1)cn2CCO
inactive: NCI-H23 lung 89.4% | NCI-H226 lung 70.1% | NCI-H322M lung 77.7% | HOP-62 NSCLC 81.2% | NCI-H460 lung 74.9% | HOP-92 NSCLC 70.4% | NCI-H522 lung 60.5% | A549/ATCC NSCLC 79.8% | 786-0 renal 80% | COLO 205 colon 81.2%

COc1cc2cc(NCc3ccc(OC(F)F)cc3)nc(C)c2cc1OC
inactive: NCI-H23 lung 45.1% | NCI-H226 lung 75.5% | NCI-H322M lung 53.4% | HOP-62 NSCLC 58.7% | NCI-H460 lung 57.2% | HOP-92 NSCLC 63% | NCI-H522 lung 45.3% | A549/ATCC NSCLC 72.1% | 786-0 renal 61.8% | COLO 205 colon 65.7%

COc1ccc(OC)c(-c2cn3nc(-c4c[nH]c5ccc(Br)cc45)sc3n2)c1
active: NCI-H460 lung -32.4% | NCI-H522 lung 8.67%
inactive: NCI-H23 lung 25% | NCI-H226 lung 89.9% | NCI-H322M lung 50.6% | HOP-62 NSCLC 60.9% | HOP-92 NSCLC 46.5% | A549/ATCC NSCLC 14.5% | 786-0 renal 49.3% | COLO 205 colon 29.8%

COC(=O)c1c2c(c(C)[n+]([O-])c1C)C(=O)C=CC2=O
active: NCI-H23 lung -68.3% | NCI-H226 lung -91.9% | NCI-H322M lung 2.39% | HOP-62 NSCLC -65.4% | NCI-H460 lung 2.35% | NCI-H522 lung -70.1% | 786-0 renal -29.9% | COLO 205 colon -78.5%
inactive: HOP-92 NSCLC 45.8% | A549/ATCC NSCLC 15.8%

O=C(O)CCCc1cnc2c3sccc3nc(SCc3c(Cl)cccc3Cl)n12
inactive: NCI-H23 lung 62.2% | NCI-H226 lung 83.1% | NCI-H322M lung 55.3% | HOP-62 NSCLC 33.9% | NCI-H460 lung 22.2% | HOP-92 NSCLC 58.7% | A549/ATCC NSCLC 59.5% | 786-0 renal 38.5% | COLO 205 colon 28.3%
active: NCI-H522 lung -12.5%

O[C@@H](c1cc(C(F)(F)F)nc2c(C(F)(F)F)cccc12)[C@H]1CCCCN1
inactive: NCI-H23 lung 81.5% | NCI-H226 lung 94.6% | NCI-H322M lung 71.5% | HOP-62 NSCLC 56.1% | NCI-H460 lung 35.6% | HOP-92 NSCLC 12.3% | NCI-H522 lung 40% | A549/ATCC NSCLC 66% | 786-0 renal 46.3% | COLO 205 colon 67.9%

O=C(Nc1ccccc1)c1sc(-c2ccccc2)cc1O
inactive: NCI-H23 lung 83.3% | NCI-H226 lung 94.9% | NCI-H322M lung 96.9% | HOP-62 NSCLC 112% | NCI-H460 lung 92.5% | HOP-92 NSCLC 77% | NCI-H522 lung 85.3% | A549/ATCC NSCLC 111% | 786-0 renal 101% | COLO 205 colon 113%

COCCCOc1cc(C[C@@H](C[C@H](N)[C@@H](O)C[C@H](C(=O)NCC(C)(C)C(N)=O)C(C)C)C(C)C)ccc1OC
inactive: NCI-H23 lung 99.4% | NCI-H226 lung 102% | NCI-H322M lung 114% | HOP-62 NSCLC 114% | NCI-H460 lung 112% | HOP-92 NSCLC 84.5% | NCI-H522 lung 101% | A549/ATCC NSCLC 103% | 786-0 renal 103% | COLO 205 colon 112%

CC1(C)CCC(S(=O)(=O)c2ccc3c(c2)/C(=N\O)c2cc(S(=O)(=O)N4CCN(c5ccc(F)cc5O)CC4)ccc2-3)CC1
active: NCI-H23 lung -76.8% | NCI-H226 lung -57% | NCI-H322M lung -46.9% | HOP-62 NSCLC -88.1% | NCI-H460 lung -78% | HOP-92 NSCLC -50.4% | NCI-H522 lung -82.6% | A549/ATCC NSCLC -92.9% | 786-0 renal -89.9% | COLO 205 colon -88.8%

Fc1ccc(COc2ccc(Nc3ncnc4sc5c(c34)CCCC5)cc2)cc1
inactive: NCI-H23 lung 99.4% | NCI-H226 lung 102% | NCI-H322M lung 86.9% | HOP-62 NSCLC 97.2% | NCI-H460 lung 97.3% | HOP-92 NSCLC 88.9% | NCI-H522 lung 73% | A549/ATCC NSCLC 88.4% | 786-0 renal 94.6% | COLO 205 colon 103%

COc1cc(OC)cc(C2C(C#N)=C(N)Oc3c2ccc2ccc(O)cc32)c1 (stereo not given)
inactive: NCI-H23 lung 14.9% | NCI-H226 lung 38.2% | NCI-H322M lung 30.9% | HOP-62 NSCLC 23.3% | HOP-92 NSCLC 13.4% | 786-0 renal 12.7%
active: NCI-H460 lung 3.85% | NCI-H522 lung 1.5% | A549/ATCC NSCLC 6.38% | COLO 205 colon -42%
